Screens deposited in PubChem BioAssay by The Scripps Research Institute Molecular Screening Center.
Compounds with a hit are over-represented: about 4.1% of the library has one in this group of screens.
ssDAF12 agonist – S. stercoralis DAF-12 nuclear receptor activators, primary screen, cell-based, luminescence, HEK293, GRIP1 co-expression, lit1-tk-luc. HEK293 ssDAF-12/GRIP1 lit1-tk-luc reporter; % of 3 µM dafachronic acid response. activation, % at 6.8 µM. 370,000 tested, 1% active. AID 652126, 2013;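 active means activation above the mean over all tested compounds plus 3 SD, cut at about 0.9% in these data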;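 further: 0% = DMSO-only wells and 100% = 3 µM delta7-dafachronic acid wells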
hcDAF12 agonist – H. contortus DAF-12 nuclear receptor activators, primary screen, cell-based, luminescence, HEK293, lit1-tk-luc reporter | HEK293 hcDAF-12 lit1-tk-luc reporter; 0% DMSO, 100% Δ7-dafachronic acid | activation, % at 6.8 µM | 370,000 tested, 1.4% active;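 active means activation above the mean of all tested compounds plus 3 SD, cut at about 5.5% in these data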;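 further: 100% = response to 3 µM Δ7-dafachronic acid high control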
DAX1 inh-1 – DAX1 (NR0B1) inhibitors, primary screen, cell-based, HEK293, Gal4-DAX1, luciferase luminescence; HEK293 Gal4-DAX1 luciferase reporter; inhibition, % at 6.75 µM; 340,000 tested, 0.99% active; Nuclear receptor subfamily 0 group B member 1 (Homo sapiens), P51843;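 active means inhibition above the mean over all tested compounds plus 3 SD, cut at about 4.2% in these data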;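 further: 0% = DAX1-transfected cells with DMSO and 100% = empty-vector control cells with DMSO; inhibition shows as a rise in luminescence from relieved DAX1 repression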
Target sequence (P51843 207-470 limits assumed): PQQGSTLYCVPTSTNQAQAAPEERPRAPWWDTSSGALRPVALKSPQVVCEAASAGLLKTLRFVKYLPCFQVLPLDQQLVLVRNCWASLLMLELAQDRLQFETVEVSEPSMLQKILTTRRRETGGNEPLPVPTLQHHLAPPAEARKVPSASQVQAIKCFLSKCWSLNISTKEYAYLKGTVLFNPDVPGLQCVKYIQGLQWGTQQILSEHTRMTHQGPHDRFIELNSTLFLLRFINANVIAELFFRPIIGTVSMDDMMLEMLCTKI
hgDAF-12 ag – H. glycines DAF-12 receptor agonists, primary screen, cell-based, luminescence, HEK293, GAL4 fusion, UAS-luciferase. HEK293 GAL4-hgDAF12 UAS-luciferase reporter, agonist luminescence; normalized to butyrate control. 370,000 tested, 1.8% active. activation, % at 6.8 µM. AID 687014, 2013;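 active means activation above a cutoff set at the mean of all screened compounds plus 3 SD, cut at about 10% in these data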;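 further: 0% = DMSO wells and 100% = sodium butyrate wells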
DAX1 inh-2 – DAX1 (NR0B1) inhibitors on StAR promoter, primary screen, cell-based, luminescence, SF-1 (NR5A1), full-length DAX-1 | HEK293T StAR-luciferase reporter, SF-1/DAX-1 repression relief | inhibition, % at 6.8 µM | 370,000 tested, 1.1% active;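 active means inhibition above the mean over all tested compounds plus 3 SD, cut at about 3.6% in these data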;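 further: 0% = DAX-1 cells with DMSO and 100% = cells lacking DAX-1 with DMSO; higher inhibition means more luminescence from relief of DAX-1 repression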
LXR ag – LXR agonists, Gal4 luciferase reporter, confirmation, counter-screen for hcDAF-12 agonist project, cell-based, luminescence, HEK293, H. contortus campaign. shares compounds with hcDAF12 agonist. 3,400 tested, under 10 active. activation, % at 6.8 µM. AID 743027, 2013. HEK293 Gal4-LXR tk-luc reporter, 24 h; normalized: DMSO 0%, positive control 100%;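 active means mean percent activation of the reporter above a cutoff set as the average over tested compounds plus their standard deviation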
hcDAF12 ag – H. contortus DAF-12 receptor agonists, confirmation, cell-based, luminescence, HEK293, lit1-tk-luc, triplicate | shares compounds with hcDAF12 agonist | activation, % at 6.8 µM | 3,400 tested, 61% active | HEK293 hcDAF-12 lit1-tk-luc reporter; % of Δ7-dafachronic acid response;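 active means mean activation across triplicate tests above the threshold derived from the earlier primary screen, cut at about 5.5% in these data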;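 further: 0% = DMSO only wells and 100% = 3 µM Δ7-dafachronic acid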
The depositor's hits bear a star; . = no result given.

SMILES | ssDAF12 agonist | hcDAF12 agonist | DAX1 inh-1 | hgDAF-12 ag | DAX1 inh-2 | LXR ag | hcDAF12 ag
CCOC(=O)c1c(C)nc(C)c(C(=O)OCC)c1-c1ccccc1 | . | . | 1 | . | . | . | .
C(=N\Nc1nc2ccccc2s1)/c1ccccn1 | -3 | -5 | . | -14 | -3 | . | .
COc1ccccc1N1C(=O)CC(N(O)c2ccccc2)C1=O (stereo unspecified) | 0 | 6.7* | 2 | 1 | 0 | 0 | 3
COC(=O)[C@H](Cc1ccccc1)NC(=O)NCCc1ccccc1F | -1 | 2 | 1 | 1 | 0 | . | .
O=C(c1ccccc1)N1N=C(c2ccccc2)CC1c1ccccc1 (stereo unspecified) | -1 | 3 | -1 | 0 | 0 | . | .
Cn1cc(C(=O)Nc2ccccn2)c(=O)c2ccccc21 | 1.7* | 7.0* | 3 | 5 | 0 | 1 | 12*
CN1CCN(c2ncnc3c2ncn3[C@H]2CN(C)C[C@@H](CO)O2)CC1 | -1 | 1 | . | -1 | 0 | . | .
CCOC(=O)C(CNc1ccc(OCc2ccccc2)cc1)NC(=O)c1ccccc1 (stereo unspecified) | -1 | 3 | . | 9 | 1 | . | .
COc1ccc(C(C)c2cn(C)c3ccccc23)cc1 (stereo unspecified) | 0 | 2 | . | 0 | -1 | . | .
N#C/C(=C\c1ccc(-c2ccc(C(=O)O)cc2)o1)C(=O)Nc1ccc(F)cc1 | 0 | 6.9* | -1 | 9 | 1 | 0 | 5
Nc1nc(-c2ccccc2)ns1 | 1 | 6.9* | 1 | 4 | 2 | 0 | 6.1*
O=S1(=O)N[C@H](Cc2ccccc2)COc2cc(N3CCOCC3)ccc21 | -1 | 5 | . | 4 | 1 | . | .
FC(F)(F)c1ccc(-c2nc3ccccc3s2)cc1 | -1 | 0 | . | -6 | -2 | . | .
O=S(=O)(O)c1ccc(N=Nc2ccccc2)cc1 | -1 | -2 | 0 | 0 | 0 | . | .
CCn1c(CNc2ccc(C(=O)O)cc2)nc2ccccc21 | 0 | 9.3* | 0 | 1 | 0 | 0 | 2
Cc1cccc(NNC(=S)Nc2ccccc2)c1 | 0 | 11* | 1 | 3 | 1 | 0 | 5
Cn1c(CNc2nc3ccccc3n2CCN2CCCCC2)nc2ccccc21 | -1 | -2 | 2 | -2 | 0 | . | .
Fc1cccc(F)c1/C=N/Nc1ccccn1 | 1.5* | 7.1* | 5.2* | 13* | 1 | 0 | 10*
CCOC(=O)Cn1cc(CN2C(C(=O)OC)CN(Cc3ccccc3)CCS2(=O)=O)nn1 (stereo unspecified) | 0 | 2 | . | 0 | 0 | . | .
Fc1cccc(Cl)c1/C=N/Nc1ccccn1 | 1 | 7.0* | 1 | 6 | 0 | 0 | 10.0*
Cc1cc(C(F)(F)F)c(C#N)c(SCC(=O)Nc2nc3ccccc3s2)n1 | -2 | -1 | 2 | -12 | -1 | . | .
CCn1c(C)nnc1SCC(=O)Nc1nccs1 | 0 | 3 | -1 | -1 | 0 | . | .
CCN(CC)C(=O)CC[C@@H]1CC[C@]2(CCCN(Cc3cccnc3)C2)O1 | -1 | -1 | . | -1 | 1 | . | .
COc1cccc(NC(=O)n2ncc3c(C)cccc32)c1 | 1.8* | 13* | 0 | 17* | 3 | 2 | 14*
O=C(Nc1ccsc1C(=O)O)c1cccc(C(F)(F)F)c1 | 0 | 3 | 2 | 5 | 1 | . | .
SMILES | ssDAF12 agonist | hcDAF12 agonist | DAX1 inh-1 | hgDAF-12 ag | DAX1 inh-2 | LXR ag | hcDAF12 ag
Cc1cc(=O)[nH]c(SCc2ccccc2)n1 | -1 | 1 | 0 | -2 | 0 | . | .
Cc1ccc2nc(-c3ccc(NC(=O)COC(=O)c4ccc([N+](=O)[O-])o4)cc3)sc2c1 | 1.3* | 7.4* | 2 | 23* | 4.0* | 2 | 8.8*
c1csc(-c2nc3c4ccccc4c4ccccc4c3[nH]2)c1 | 0 | 0 | -1 | 2 | -1 | . | .
Cc1ccccc1NCc1nc2ccccc2n1C | 1.0* | 8.4* | 3 | 10 | 3 | 1 | 6.2*
Cn1cc(C2CC(c3ccccc3)=NN2C(=O)c2ccccc2)c2ccccc21 (stereo unspecified) | 0 | 7.9* | 2 | 6 | 2 | 0 | 4
O=c1cc(O)nc(SCc2ccccc2)[nH]1 | -2 | 6.7* | 1 | -2 | 0 | 0 | 2
CCS/C(N)=N/N=C/c1cc(C)ccc1O | 1 | 7.9* | 0 | 7 | 3 | 2 | 6.2*
C=CCOn1c(=O)c(-c2cc3ccccc3o2)[n+]([O-])c2ccccc21 | 1.8* | 11* | 2 | 12* | 2 | 0 | 5
Clc1ccc(/C=N/Nc2ccccn2)cc1 | 0 | 2 | 4 | 10 | 2 | . | .
Cc1ccc(N=Nc2c(C)[nH]n(C(N)=S)c2=O)cc1C | 0 | 9.2* | 0 | 6 | 2 | 1 | 12*
Cc1cccc(C)c1NC(=O)/C(C#N)=C/c1ccc(-c2ccc(C(=O)O)cc2)o1 | 0 | 7.0* | 4.3* | 8 | 1 | 1 | 5
C=CCOc1c(CNc2cccc(C(=O)O)c2)cccc1OC | 0 | 7.3* | 1 | 9 | 3 | 0 | 3
CCOC(=O)[C@@]12CCCC3=C1N(CCC3)C(=O)[C@H]2CC(=O)N1CCSCC1 | -2 | -3 | . | -1 | 0 | . | .
COc1ccc([N+](=O)[O-])cc1NS(=O)(=O)c1cccc(C(=O)O)c1 | -1 | -2 | 4 | 1 | 0 | . | .
Cc1cc(NCCCn2ccnc2)n2ncc(-c3ccc(Cl)cc3)c2n1 | 1.7* | 15* | 4 | 19* | 3.8* | 2 | 19*
COc1ccc(/C=C2/NC(=O)CNC2=O)cc1 | 0 | 3 | 0 | 1 | 0 | . | .
COc1cccc(C(=O)O/N=C(\N)c2ccccn2)c1OC | 0 | 6.6* | 1 | 10 | 3 | 1 | 6.4*
